Data on 18 molecules can be found in PubChem BioAssay.

A number with no mark means an inactive call. For part of these data: Measured potencies and affinities stand elsewhere. The source made the active and inactive calls. Unless noted, how the calls were made is not given here.

Experiment [1] is described as follows: antimalarial activity against Dd2 strain (AID 2302;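 active means growth inhibition above 50% at the single 2 µM test dose, taken to imply half-maximal potency below 2 µM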;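 further: 0% = DMSO untreated growth and 100% = chloroquine plus artemisinin killed control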). The conditions noted are these: P. falciparum Dd2 in RBCs, LDH growth readout, 72 h; at 2 µM; stronger effect = higher value.
A short description of experiment [2]: HepG2 cytotoxicity, primary screen, cytotoxicity control for P. falciparum antimalarial project, cell-based, ATP luminescence (AID 2303;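 active means inhibition above 50%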;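 further: 0% = DMSO wells and 100% = digitonin-killed cells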). The conditions noted are these: HepG2 viability, 24-48 h, at 10 µM, stronger effect = higher value.
The target of experiment [3] is L-lactate dehydrogenase (Plasmodium falciparum (isolate CDC / Honduras)) (UniProt Q27743). As to the kind of experiment: PfLDH activity inhibition – cell lysate, 3D7 strain, counter-screen for P. falciparum growth inhibition project (AID 2304).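 Further: 0% = vehicle and 100% = reference inhibitor.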 The conditions noted are these: P. falciparum 3D7 crude extract, LDH APAD/NBT absorbance; at 2 µM; stronger effect = higher value. (A counterscreen serves to expose hits that act by an unwanted route or on another target.)

Experiment [4] can be described thus: inhibition of 3D7 malaria parasite growth – strain 3D7 (AID 2306).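 Further: 0% = DMSO wells and 100% = chloroquine plus artemisinin control wells.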 The conditions noted are these: P. falciparum 3D7 erythrocytic growth, LDH absorbance, 72 h; at 2 µM; stronger effect = higher value.
The target of experiment [5] is Calcium-dependent protein kinase 1 (Plasmodium falciparum (isolate 3D7)) (UniProt P62344). As to the kind of experiment: PfCDPK1 kinase inhibitors, biochemical, TCAMS library (AID 1159585; cut-off not given, nearly all actives have IC50 up to about 0.98 µM;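 further: inhibitors leave more ATP so luminescence rises with inhibition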). The conditions noted are these: recombinant PfCDPK1, Kinase-Glo ATP depletion luminescence.
For experiment [6], the target named is Plasmodium falciparum protein kinase 6 (PK6, PF3D7_1337100) (UniProt Q8IDW1). Description: PfPK6 kinase inhibitors, biochemical, TCAMS library (AID 1159586). The conditions noted are these: recombinant PfPK6, Kinase-Glo ATP depletion luminescence. Background: Kinase-Glo measures the ATP left after a reaction by luminescence.
Experiment [7] has as its target Protein kinase 7 (PK7), Plasmodium falciparum 3D7 (PF3D7_0213400) (UniProt Q7YTF7). As to the kind of experiment: inhibition of Plasmodium PK7 catalytic activity – biochemical, TCAMS antimalarial set, Kinase-Glo luminescence (AID 1159587). The conditions noted are these: recombinant PfPK7, Kinase-Glo ATP depletion luminescence.
In experiment [8] the target is Calcium-dependent protein kinase 4 (Plasmodium falciparum (isolate 3D7)) (UniProt Q8IBS5). Description: PfCDPK4 kinase inhibitors, biochemical, TCAMS library (AID 1159588; cut-off not given, nearly all actives have IC50 up to about 0.91 µM). The conditions noted are these: recombinant PfCDPK4, Kinase-Glo ATP depletion luminescence.
Chain of Calcium-dependent protein kinase 4 (Plasmodium falciparum (isolate 3D7)) (Q8IBS5 whole entry, looked up): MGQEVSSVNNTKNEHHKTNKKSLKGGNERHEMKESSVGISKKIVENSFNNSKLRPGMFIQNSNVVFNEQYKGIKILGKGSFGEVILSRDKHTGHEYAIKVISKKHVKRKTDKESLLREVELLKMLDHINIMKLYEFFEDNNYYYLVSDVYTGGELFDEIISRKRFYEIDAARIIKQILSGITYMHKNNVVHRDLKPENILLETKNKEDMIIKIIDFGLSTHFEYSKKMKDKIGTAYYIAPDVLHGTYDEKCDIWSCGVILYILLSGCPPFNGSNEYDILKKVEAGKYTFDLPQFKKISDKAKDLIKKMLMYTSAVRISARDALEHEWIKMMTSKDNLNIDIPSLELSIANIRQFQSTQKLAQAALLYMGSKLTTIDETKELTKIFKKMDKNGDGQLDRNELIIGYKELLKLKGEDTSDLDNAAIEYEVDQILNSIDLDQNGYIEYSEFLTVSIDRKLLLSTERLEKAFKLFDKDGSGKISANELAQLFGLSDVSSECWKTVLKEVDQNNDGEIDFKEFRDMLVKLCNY

Chain of Protein kinase 7 (PK7), Plasmodium falciparum 3D7 (PF3D7_0213400) (Q7YTF7 1-343): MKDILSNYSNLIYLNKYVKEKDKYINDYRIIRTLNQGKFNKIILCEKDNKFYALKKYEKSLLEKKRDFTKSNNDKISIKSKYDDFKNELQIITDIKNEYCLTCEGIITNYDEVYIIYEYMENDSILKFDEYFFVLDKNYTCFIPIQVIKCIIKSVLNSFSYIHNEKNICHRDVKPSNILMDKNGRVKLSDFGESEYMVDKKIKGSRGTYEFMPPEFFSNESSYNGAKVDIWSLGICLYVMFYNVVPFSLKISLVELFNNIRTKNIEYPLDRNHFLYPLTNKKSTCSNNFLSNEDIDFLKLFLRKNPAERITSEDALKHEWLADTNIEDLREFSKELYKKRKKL
Chain of Calcium-dependent protein kinase 1 (Plasmodium falciparum (isolate 3D7)) (P62344 whole entry, looked up): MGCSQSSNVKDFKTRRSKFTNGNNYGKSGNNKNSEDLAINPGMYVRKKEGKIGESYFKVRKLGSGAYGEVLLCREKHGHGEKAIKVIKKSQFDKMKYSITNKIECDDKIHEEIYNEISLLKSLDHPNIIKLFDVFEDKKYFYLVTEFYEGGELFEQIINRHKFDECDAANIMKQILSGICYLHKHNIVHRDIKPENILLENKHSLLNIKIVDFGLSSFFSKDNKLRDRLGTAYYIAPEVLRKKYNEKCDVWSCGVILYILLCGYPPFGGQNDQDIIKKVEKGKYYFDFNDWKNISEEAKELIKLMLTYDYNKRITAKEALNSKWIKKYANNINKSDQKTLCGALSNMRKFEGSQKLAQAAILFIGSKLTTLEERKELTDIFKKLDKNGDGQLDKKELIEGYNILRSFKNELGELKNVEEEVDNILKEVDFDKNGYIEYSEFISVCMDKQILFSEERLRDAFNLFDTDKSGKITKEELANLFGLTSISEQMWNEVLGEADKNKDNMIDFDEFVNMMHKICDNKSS
Chain of L-lactate dehydrogenase (Plasmodium falciparum (isolate CDC / Honduras)) (Q27743 whole entry, looked up): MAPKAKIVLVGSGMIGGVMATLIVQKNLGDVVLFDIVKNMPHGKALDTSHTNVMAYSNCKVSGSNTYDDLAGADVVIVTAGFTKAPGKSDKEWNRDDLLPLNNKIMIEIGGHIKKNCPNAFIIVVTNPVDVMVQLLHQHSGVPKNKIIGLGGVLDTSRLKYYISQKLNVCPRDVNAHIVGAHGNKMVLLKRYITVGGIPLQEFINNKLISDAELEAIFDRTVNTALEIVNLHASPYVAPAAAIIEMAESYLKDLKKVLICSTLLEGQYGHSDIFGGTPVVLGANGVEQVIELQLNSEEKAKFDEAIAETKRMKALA
Chain of Plasmodium falciparum protein kinase 6 (PK6, PF3D7_1337100) (Q8IDW1 1-305): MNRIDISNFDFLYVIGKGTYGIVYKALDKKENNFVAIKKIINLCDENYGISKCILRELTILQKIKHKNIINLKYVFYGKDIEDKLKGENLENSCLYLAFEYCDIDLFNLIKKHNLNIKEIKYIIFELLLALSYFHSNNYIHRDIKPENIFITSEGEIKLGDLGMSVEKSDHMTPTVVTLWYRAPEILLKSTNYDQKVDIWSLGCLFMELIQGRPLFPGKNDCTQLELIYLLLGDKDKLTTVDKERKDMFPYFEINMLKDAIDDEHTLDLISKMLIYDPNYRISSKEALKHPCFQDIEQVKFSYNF

As usually defined, the inhibition is the relative decrease from the control value, in per cent. Take `CCCNCc1ccc(-c2ccc(CN(CCOC)C(=O)[C@H]3CCCO3)cc2)nc1`: the growth inhibition in experiment [1] is 6%; in experiment [4], 98% (active). The results for the inhibition in experiment [2] and in experiment [3] were 1% and -3%, respectively. Further, the result in experiment [5], in experiment [6], in experiment [7] and in experiment [8] was inactive.

As to `Cc1nc(NCCCn2ccnc2)cc(-c2cncc(-c3ccc(OC(F)(F)F)cc3)c2)n1`, the growth inhibition in experiment [1] was 11%; in experiment [4] it was 99% (active). Moreover, the inhibition in experiment [2] and in experiment [3] was 2% each time. For the same molecule, the outcome in experiment [5], in experiment [6], in experiment [7] and in experiment [8] was inactive.

Consider `CCCCOc1ccc(-n2c(Nc3ccccc3)nc3cc(S(N)(=O)=O)ccc32)cc1`, for which the growth inhibition in experiment [1] was 72% (active); in experiment [4], 90% (active). Moreover, the inhibition in experiment [2] was 0%; in experiment [3] it was -6%. The outcome in experiment [5], in experiment [6], in experiment [7] and in experiment [8] was inactive.

As to `OCc1ccc2nc3c(cc2c1)-c1cccc2cccc-3c12`, the growth inhibition in experiment [1] was -1%; in experiment [4], 96% (active). Further, the inhibition was 16% in experiment [2] and 4% in experiment [3]. For the same molecule, the result in experiment [5], in experiment [6], in experiment [7] and in experiment [8] was inactive.

In the case of `O=C(Cc1cccc(Cl)c1)N1CCc2cc3nccc(N4CCN5CCC[C@H]5C4)c3cc21`, the results for the growth inhibition in experiment [1] and in experiment [4] were 4% and 96% (active), respectively. Also, the inhibition in experiment [2] was 14%; in experiment [3], 4%. The result in experiment [5], in experiment [6], in experiment [7] and in experiment [8] was inactive.

Turning to `O=C(Nc1ccc(N2CCCCC2)c(Cl)c1)c1ncn[nH]1`, the growth inhibition in experiment [1] and in experiment [4] was 93% (active) each time. For the same molecule, the results for the inhibition in experiment [2] and in experiment [3] were -4% and -6%, respectively. The result in experiment [5], in experiment [6], in experiment [7] and in experiment [8] was inactive.

For `COc1cc2c(cc1CCNCCCCNCCc1cc3c(cc1OC)CCCC3)CCCC2`, the results for the growth inhibition in experiment [1] and in experiment [4] were 36% and 101% (active), respectively. In addition, the inhibition was 100% (active) in experiment [2] and 0% in experiment [3]. The outcome in experiment [5], in experiment [6], in experiment [7] and in experiment [8] was inactive.

On to `Cn1nc(-c2ccc(CNC3CCc4ccccc43)cc2)c2cnc(NCCN3CCCC3)nc21` (centres undefined), for which the figures for the growth inhibition in experiment [1] and in experiment [4] were 17% and 99% (active), respectively. The inhibition is 21% in experiment [2] and -2% in experiment [3]. Also, the result in experiment [5], in experiment [6], in experiment [7] and in experiment [8] was inactive.

With `O=C(c1ccc(Cl)cc1Cl)N1CCCC(C(F)(F)F)C1` (centres undefined), the growth inhibition in experiment [1] is 47%; in experiment [4], 95% (active). Besides, the figures for the inhibition in experiment [2] and in experiment [3] were 6% and 3%, respectively. The result in experiment [5], in experiment [6], in experiment [7] and in experiment [8] was inactive.

As to `CC(C)(C)c1ccc2nc(-c3ccc(C(=O)NC4CCN(Cc5ccccc5)CC4)s3)[nH]c2c1`, the figures for the growth inhibition in experiment [1] and in experiment [4] were 42% and 91% (active), respectively. Also, the values for the inhibition in experiment [2] and in experiment [3] were 24% and 0%, respectively. For the same molecule, the result in experiment [5], in experiment [6], in experiment [7] and in experiment [8] was inactive.

Consider `Cc1c(NC(=O)COc2ccc(Cl)cc2C(=O)c2cc(F)cc(C(F)(F)F)c2)ccc2ncsc12`, for which the values for the growth inhibition in experiment [1] and in experiment [4] were 18% and 86% (active), respectively. Further, the inhibition in experiment [2] and in experiment [3] was -2% each time. Besides, the outcome in experiment [5], in experiment [6], in experiment [7] and in experiment [8] was inactive.

Turning to `Cn1cc(C2CCN(CCCCNC(=O)c3ccc(C(=O)Nc4ccc(C#N)cc4)cc3)CC2)c2ccccc21`, the growth inhibition in experiment [1] is 58% (active); in experiment [4], 100% (active). Besides, the inhibition in experiment [2] is 16%; in experiment [3] it was -4%. Moreover, the outcome in experiment [5], in experiment [6], in experiment [7] and in experiment [8] was inactive.

On to `O=C(Nc1cccc(CN2CCCN(Cc3ncc[nH]3)CC2)c1)c1ccc2ccccc2c1`, for which the growth inhibition in experiment [1] is 2%; in experiment [4], 100% (active). The inhibition in experiment [2] is 13%; in experiment [3], -1%. Besides, the result in experiment [5], in experiment [6], in experiment [7] and in experiment [8] was inactive.

Consider `CS(=O)(=O)CCCNCc1ccc(-c2cc3c(Nc4ccc(OCc5ccccc5)cc4)ncnc3cn2)o1`, for which the growth inhibition is 16% in experiment [1] and 87% (active) in experiment [4]. In addition, the inhibition in experiment [2] is 10%; in experiment [3], -8%. The outcome in experiment [5], in experiment [6], in experiment [7] and in experiment [8] was inactive.

On to `COC(=O)C1=CNC=C(C(=O)OC)C1c1ccc(Cl)c([N+](=O)[O-])c1`, for which the growth inhibition in experiment [1] was 79% (active); in experiment [4], 93% (active). For the same molecule, the inhibition in experiment [2] is -1%; in experiment [3] it was -4%. The result in experiment [5], in experiment [6], in experiment [7] and in experiment [8] was inactive.

In the case of `COc1ccc(NC(=O)[C@H](Cc2ccccc2)Nc2cc(C)nc(NCCc3cccnc3)n2)cc1`, the values for the growth inhibition in experiment [1] and in experiment [4] were 5% and 98% (active), respectively. Besides, the inhibition was 11% in experiment [2] and -4% in experiment [3]. Moreover, the result in experiment [5], in experiment [6], in experiment [7] and in experiment [8] was inactive.

As for `O=C(/C=C/c1ccc(Cl)cc1)NCCCCCN1CCC(c2c[nH]c3ccccc23)CC1`, the growth inhibition in experiment [1] is 15%; in experiment [4], 99% (active). Further, the results for the inhibition in experiment [2] and in experiment [3] were 42% and 7%, respectively. The result in experiment [5], in experiment [6], in experiment [7] and in experiment [8] was inactive.

Consider `COc1cc2nc(N3CCC(CNC(=O)c4ccc(-c5ccc(C(=O)N(C)C)cc5O)cc4)CC3)nc(N)c2cc1OC`, for which the growth inhibition in experiment [1] was 90% (active); in experiment [4] it was 101% (active). The figures for the inhibition in experiment [2] and in experiment [3] were 2% and 3%, respectively. Besides, the result in experiment [5], in experiment [6], in experiment [7] and in experiment [8] was inactive.
